Giardia FBPA inh: inhibitors of Giardia lamblia fructose-1,6-bisphosphate aldolase. AID 2451. A8B2U2. Potency, µM (top dose mostly 59.6 µM), hits mostly inhibitors. actives 0.71% (n = 290,000). purified Giardia FBPA; also: nearly all actives have a fitted effect of over 55% in size
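40 nM FBPA preincubated 10 min at RT with compound (up to 57.5 uM final), then substrate plus GAPDH/TPI/NAD/arsenate coupling and diaphorase/resazurin added. Fluorescence read after 20 min at RT, 525/598 nm.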
TbPYK inhibitor: blocks Trypanosoma brucei pyruvate kinase. Potency, µM (series often up to 76.8 µM), usual class: inhibitors. AID 624173. actives 0.12% (n = 410,000). TbPYK enzyme, Kinase-Glo Plus ATP luminescence, 45 min. Q57TT1; also: nearly all actives have a fitted effect of over 50% in size
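Glycolytic pyruvate kinase of T. brucei was incubated with substrate, test compound and 130 uM ADP for 45 minutes at room temperature. Luminescent Kinase-Glo Plus signal was measured after 10 minutes.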
CHX counter: counter-screen for Shiga toxin inhibitors: cycloheximide protein synthesis inhibition | cell reporter, cycloheximide protein synthesis inhibition counterscreen | max response, % | actives 12% (n = 300,000) | AID 2314; in the data active = max response mostly above about 13%, no sharp cut-off; inactive = mostly below about 14%; also: read at 38.3 µM for the half of the compounds with a filed dose
Shiga inhibitor: inhibitors of Shiga toxin in Vero cells; Vero cells, Shiga toxin protein synthesis inhibition reporter; inhibition, % at 38.7 µM; actives 9.2% (n = 290,000); in the data active = inhibition mostly above about 28%, no sharp cut-off; inactive = mostly below about 43%
LmPK inh: LmPK (Leishmania mexicana) enzyme inhibition | Q27686 | actives 0.37% (n = 290,000) | AID 1721 | purified LmPK, Kinase-Glo ATP luminescence, 1 h | Potency, µM (highest dose often 57.5 µM), usual class: inhibitors
Target sequence (Q27686 whole entry, looked up): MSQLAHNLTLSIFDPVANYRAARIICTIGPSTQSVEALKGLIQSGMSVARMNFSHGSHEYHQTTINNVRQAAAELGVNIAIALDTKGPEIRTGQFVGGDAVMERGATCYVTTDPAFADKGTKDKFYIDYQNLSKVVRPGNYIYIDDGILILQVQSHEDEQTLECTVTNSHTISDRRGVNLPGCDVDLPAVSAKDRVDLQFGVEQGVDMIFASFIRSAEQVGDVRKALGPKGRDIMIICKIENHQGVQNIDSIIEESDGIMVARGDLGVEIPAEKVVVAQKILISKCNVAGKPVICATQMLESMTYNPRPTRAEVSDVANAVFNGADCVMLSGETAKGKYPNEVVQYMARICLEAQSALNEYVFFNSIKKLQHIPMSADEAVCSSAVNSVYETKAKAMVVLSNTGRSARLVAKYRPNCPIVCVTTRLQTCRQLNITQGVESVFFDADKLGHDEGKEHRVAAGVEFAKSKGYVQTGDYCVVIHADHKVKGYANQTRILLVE
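Pyruvate kinase activity monitored as ATP production (luciferase luminescence). Conditions: 0.1 nM enzyme, 0.5 mM PEP, 0.1 mM ADP, 1 h, RT; normalized against uninhibited and no-enzyme wells.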
Sm TGR block: inhibitors of Schistosoma mansoni thioredoxin glutathione reductase; purified TGR, DTNB reduction, TNB absorbance 405 nm; Potency, µM (series often up to 114 µM), usual class: inhibitors; actives 3% (n = 360,000); AID 485364; also: nearly all actives have a fitted effect of over 60% in size
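Kinetic colorimetric format: TGR-catalysed, NADPH-driven DTNB reduction monitored via TNB absorbance. Enzyme dispensed at 20 nM; compound exposure 15 min at room temperature before reaction start.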
Numbers stand for hits; . = inactive; ? = inconclusive; / = not tested or not shown; + = active, no number; [ ] = dose if it differs, or a comment. Only a selection was taken, and hits are over-represented in it overall. Unless noted, calls follow the shape of the dose curve; as a rule, active = well fitted curve in the direction sought with a large enough effect; inconclusive = small, poorly fitted or top-dose-only effect, or another doubt; inactive = no such curve, though single readings can be large; an effect the other way counts as inactive or inconclusive.

SMILES	Giardia FBPA inh	TbPYK inhibitor	CHX counter	Shiga inhibitor	LmPK inh	Sm TGR block
CCOc1ccc(/C(O)=C2/C(=O)C(=O)N(CC3CCCO3)C2c2ccco2)cc1 (stereo unspecified)	.	.	15	42	.	.
Cc1nnc(SCc2ccc(F)cc2Cl)s1	.	.	41	69	.	.
CCCC(CCC)C(=O)Nc1cccc(-c2nc3cccnc3s2)c1	/	.	/	/	/	.
COc1ccc(NC(=O)c2ccc(-c3ccc(C(C)=O)cc3)o2)cn1	/	.	/	/	/	.
C[C@H]1C[C@@H]2[C@H]([C@@H](O)C[C@@]3(C)[C@H]2CC[C@]3(O)C(=O)COC(=O)CCC(=O)O)[C@@]2(C)C=CC(=O)C=C12	/	.	/	/	/	/
CN1CCc2c(sc3c2C(=O)NC(c2ccc(OC(=O)c4ccccc4)cc2)N3)C1 (stereo unspecified)	/	.	/	/	/	.
Cc1ccc(OCCN2CCC2(C)C(=O)NCc2ccc(C(F)(F)F)cc2)cc1 (stereo unspecified)	/	.	/	/	/	/
Cc1oc2c(cc(NS(=O)(=O)c3ccc(Cl)cc3)c3ccccc32)c1C(=O)OCc1ccccc1	/	.	/	/	/	.
C/C(=N\Nc1cccc2cccnc12)c1ccccc1O	.	.	36	46	.	.
Cc1cc(C)c2nc(N3CCC(C(=O)NCCCN4CCCCC4)CC3)sc2c1	.	.	.	.	.	.
CCCCC(=O)Oc1ccccc1C(=O)O	.	/	.	.	/	/
Cc1ccc(-c2nc3nc4ccccc4nc3n2Cc2ccco2)cc1	.	.	51.7	63.1	.	17.8µM
CCOC(=O)c1nnsc1Nc1ccc(C)c(C)c1	.	?	43	59	.	.
COc1ccc(-c2noc(-c3ccco3)n2)cc1OC	.	.	42.7	139.0	.	.
CC(C)n1nnnc1SCC(=O)Nc1ccc2c(c1)OCCO2	.	/	57	117	.	.
Cc1ccc(C)c2nc3sc(C(=O)N4CCOCC4)c(N)c3cc12	.	.	26.8	57.8	.	.
COC1C(OC(=O)/C=C/C=C/C=C/C=C/C(=O)O)CCC2(CO2)C1C1(C)OC1CC=C(C)C (stereo unspecified)	/	.	/	/	/	/
CN(C)c1ccc(CNC(=O)C2CCCN(S(=O)(=O)c3ccc4c(ccn4C)c3)C2)cc1 (stereo unspecified)	/	.	/	/	/	.
O=C(c1cc(-c2ccc(Cl)c(Cl)c2)on1)N1CCCCCC1	.	.	20	36	.	.
Cn1c(C(=O)N2CCCC(C(=O)NCCc3ccccc3)C2)cc2sccc21 (stereo unspecified)	.	?	18	61	.	.
COc1ccc(C2NS(=O)(=O)OCC2C)cc1 (stereo unspecified)	.	.	.	.	.	.
COc1ccccc1NC(=O)c1ccccc1NC(=O)c1ccccc1	/	.	/	/	/	.
CCN(CC)CCCNC(=O)CCCn1c(=O)[nH]c2ccc(Br)cc2c1=O	/	.	/	/	/	.
O=C(COC(=O)c1ccccc1Br)NCCN1C(=O)CSC1=O	.	.	20	109	.	.
O=C(NCc1ccc(F)cc1)c1cc(C(=O)C2CC2)c[nH]1	/	.	.	.	.	.
SMILES	Giardia FBPA inh	TbPYK inhibitor	CHX counter	Shiga inhibitor	LmPK inh	Sm TGR block
N#Cc1ccc(C(=O)Nc2ccc3ccccc3c2)cc1	.	.	25.9	102.6	.	.
COc1ccccc1Cc1nc2ccccc2nc1SCC(=O)N(C)c1ccc(F)cc1	/	.	/	/	/	.
CN(C)/C=N/c1c(C#N)cnn1-c1nc2ccccc2s1	.	.	44	87	.	.
CC(C)CNC(=O)/C(C#N)=C1\N=C(NC(=O)c2ccco2)c2ccccc21	.	.	12	.	.	.
CCCn1cnc2cc(NCc3ccc(OC)cc3OC)ccc21	/	.	/	/	/	.
Cn1cccc1C(=O)C(=O)Nc1ccc(Cl)cc1	.	.	52	81	?	.
C/C(=N\O)C(=O)NCc1ccccn1	.	.	.	.	.	.
N/C(=N\OC(=O)c1ccc2ccccc2c1)c1cccc([N+](=O)[O-])c1	.	.	38.5	+	.	.
CCC(CO)Oc1cc(NCc2ccccc2Cl)c2ncn(C(C)C)c2c1 (stereo unspecified)	/	.	/	/	/	.
COc1ccc(N(CC(=O)NCCSCc2ccco2)S(=O)(=O)c2ccc(C)cc2)cc1	.	.	.	.	.	28µM
O=C1NC(=S)NC1=Cc1ccccc1O	/	.	/	/	/	/
COc1cccc(CNC(=O)c2cccc(Br)c2)c1	.	.	.	.	.	.
Cc1ccc(NC(=O)C(OC(=O)c2ccccc2Cl)c2ccccc2)cc1Cl (stereo unspecified)	.	.	.	.	.	.
O=C(N=C1c2ccccc2CN1c1ccc(F)c(Cl)c1)c1cccnc1Cl	.	/	70	77	.	.
COc1ccc(NC(=O)C2=C(C)Nc3c(C(=O)Nc4ccc(C)cc4)cnn3C2c2cccc(Cl)c2)cc1 (stereo unspecified)	/	.	/	/	/	.
O=S(=O)(Oc1ccc(Cl)cc1)c1ccccc1	.	/	21	21	/	/
Cc1noc(C)c1COc1ccccc1C(=O)NC1CCC(C)CC1 (stereo unspecified)	/	.	27	55	.	.
COc1ccc(CNC(=O)CCCN2C(=O)CSc3c2c(C)nn3-c2ccccc2)c(OC)c1	/	.	/	/	/	.
c1ccc(SCc2nc(-c3cccnc3)no2)cc1	.	.	36	108	.	.
COc1ccccc1N1CCN(c2ccc3ccccc3n2)CC1	/	.	45	70	.	.
CCOC(=O)Cc1csc(N/N=C\c2ccc(N(C)C)cc2)n1	.	.	24	64	.	.
CCN(CC)CCCCC1CCN(CC(=O)N2c3ccccc3C(=O)Nc3cccnc32)CC1	.	/	/	/	/	/
Cc1cc(C(=O)CN2C(=O)NC(CC(C)C)C2=O)c(C)n1C1CC1 (stereo unspecified)	/	.	/	/	/	/

Screening data as filed in PubChem BioAssay.
